# PubChem BioAssay AID1159580 (chemical genetic matrix, 2015)
# About 2,000 (36%) of roughly 5,500 compounds were called active. About 18% were inconclusive and are not listed. The list shows a part of the results. A number with no mark means an inactive call. Rule as the data show it: active = normalized growth mostly below about 0.91 (no sharp cut-off); inconclusive = no clear call, values can overlap the other calls; inactive = mostly above about 0.92.
# Test: chemical genetic growth profiling, strain panel (AID 1159580);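 also: tested at 20 µM; growth read once vehicle control cultures reached saturation at 30 °C; 1 = growth at the plate median or of vehicle wells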
# Details: S. cerevisiae deletion strains, growth OD
# [1] = locus YHR030C, strain SLT2, stronger effect = lower value
# [2] = locus YHR079C, strain IRE1, stronger effect = lower value
# [3] = locus YJL095W, strain BCK1, stronger effect = lower value
# [4] = locus YJR066W, strain TOR1, stronger effect = lower value
# [5] = locus YLR113W, strain HOG1, stronger effect = lower value
# [6] = locus YNL183C, strain NPR1, stronger effect = lower value
# [7] = locus YOR231W, strain MKK1, stronger effect = lower value
# [8] = locus YPL256C, strain CLN2, stronger effect = lower value
smiles,measurement,setting,value
CC(=O)[C@H]1CCC2C3CC=C4C[C@@H](OS(=O)(=O)O)CC[C@]4(C)C3CC[C@@]21C (some centres undefined),normalized growth,"locus YAL040C, strain CLN3, stronger effect = lower value",0.959
same,normalized growth,"locus YCL061C, strain MRC1 (second series), stronger effect = lower value",0.981
same,normalized growth,"locus YDR363W, strain ESC2, stronger effect = lower value",1.01
same,normalized growth,"locus YER002W, strain NOP16, stronger effect = lower value",0.979
same,normalized growth,"locus YMR263W, strain SAP30, stronger effect = lower value",0.978
same,normalized growth,"locus YMR307W, strain GAS1, stronger effect = lower value",0.997
same,normalized growth,"locus YNL175C, strain NOP13, stronger effect = lower value",0.988
same,normalized growth,"locus YNL197C, strain WHI3, stronger effect = lower value",1
same,normalized growth,"locus YNL224C, strain SQS1, stronger effect = lower value",0.984
same,normalized growth,"locus YNL322C, strain KRE1, stronger effect = lower value",0.964
same,normalized growth,"locus YOR083W, strain WHI5 (second series), stronger effect = lower value",0.975
same,normalized growth,"locus YPL241C, strain CIN2, stronger effect = lower value",0.984
CC(=O)C1CCC2C3CC=C4CC(OS(=O)(=O)O)CC[C@]4(C)C3CC[C@]12C (some centres undefined),normalized growth,[1],0.973
same,normalized growth,[2],0.984
same,normalized growth,[3],0.953
same,normalized growth,[4],0.877
same,normalized growth,[5],1.03
same,normalized growth,[6],0.902
same,normalized growth,[7],0.977
same,normalized growth,[8],0.975
CC(=O)OCC(=O)[C@H]1CCC2C3CC=C4C[C@@H](O)CC[C@]4(C)C3CC[C@@]21C (some centres undefined),normalized growth,"locus YAL021C, strain ccr4, stronger effect = lower value",1.04
same,normalized growth,"locus YAL026C, strain drs2, stronger effect = lower value",0.971
same,normalized growth,"locus YAL030W, strain snc1, stronger effect = lower value",0.993
same,normalized growth,"locus YBL061C, strain skt5, stronger effect = lower value",0.969
same,normalized growth,"locus YBR009C, strain hhf1, stronger effect = lower value",0.819 (active)
same,normalized growth,"locus YBR023C, strain chs3, stronger effect = lower value",0.97
same,normalized growth,"locus YBR171W, strain sec66, stronger effect = lower value",1
same,normalized growth,"locus YBR231C, strain swc5, stronger effect = lower value",0.894 (active)
same,normalized growth,"locus YBR279W, strain paf1, stronger effect = lower value",0.998
same,normalized growth,"locus YCL011C, strain gbp2, stronger effect = lower value",0.858 (active)
same,normalized growth,"locus YCL016C, strain dcc1, stronger effect = lower value",0.983
same,normalized growth,"locus YCL061C, strain MRC1, stronger effect = lower value",0.893 (active)
same,normalized growth,"locus YCL069W, strain vba3, stronger effect = lower value",0.893 (active)
same,normalized growth,"locus YCR088W, strain abp1, stronger effect = lower value",0.965
same,normalized growth,"locus YDL005C, strain med2, stronger effect = lower value",0.885 (active)
same,normalized growth,"locus YDL040C, strain nat1, stronger effect = lower value",1.01
same,normalized growth,"locus YDR001C, strain nth1, stronger effect = lower value",1.01
same,normalized growth,"locus YDR069C, strain doa4, stronger effect = lower value",1.02
same,normalized growth,"locus YDR137W, strain rgp1, stronger effect = lower value",0.742 (active)
same,normalized growth,"locus YDR159W, strain sac3, stronger effect = lower value",0.753 (active)
same,normalized growth,"locus YDR195W, strain ref2",1.4 [resistant] (active)
same,normalized growth,"locus YDR297W, strain sur2, stronger effect = lower value",1.02
same,normalized growth,"locus YDR334W, strain swr1, stronger effect = lower value",1.01
same,normalized growth,"locus YDR335W, strain msn5, stronger effect = lower value",0.908 (active)
same,normalized growth,"locus YDR392W, strain spt3, stronger effect = lower value",0.142 (active)
same,normalized growth,"locus YEL003W, strain gim4, stronger effect = lower value",0.894 (active)
same,normalized growth,"locus YEL037C, strain rad23, stronger effect = lower value",0.999
same,normalized growth,"locus YEL061C, strain CIN8 (second series), stronger effect = lower value",0.945
same,normalized growth,"locus YER015W, strain faa2, stronger effect = lower value",1.01
same,normalized growth,"locus YER016W, strain bim1, stronger effect = lower value",0.967
same,normalized growth,"locus YER111C, strain swi4, stronger effect = lower value",0.986
same,normalized growth,"locus YER155C, strain BEM2 (second series), stronger effect = lower value",0.337 (active)
same,normalized growth,"locus YFR010W, strain ubp6, stronger effect = lower value",0.976
same,normalized growth,"locus YGL167C, strain pmr1, stronger effect = lower value",1
same,normalized growth,"locus YGL173C, strain kem1, stronger effect = lower value",0.953
same,normalized growth,"locus YGL227W, strain vid30, stronger effect = lower value",0.935
same,normalized growth,"locus YGL240W, strain doc1, stronger effect = lower value",0.927
same,normalized growth,"locus YGL253W, strain hxk2, stronger effect = lower value",0.937
same,normalized growth,"locus YHR013C, strain ard1, stronger effect = lower value",0.87
same,normalized growth,"locus YHR027C, strain rpn1, stronger effect = lower value",1.05
same,normalized growth,[1],0.896
same,normalized growth,[2],0.915
same,normalized growth,"locus YHR142W, strain chs7, stronger effect = lower value",0.593 (active)
same,normalized growth,"locus YJL092W, strain hpr5, stronger effect = lower value",0.931
same,normalized growth,"locus YJL095W, strain BCK1 (second series), stronger effect = lower value",0.97
same,normalized growth,[3],0.956
same,normalized growth,"locus YJL115W, strain asf1, stronger effect = lower value",1.02
same,normalized growth,"locus YJL129C, strain trk1, stronger effect = lower value",0.696 (active)
same,normalized growth,"locus YJL154C, strain vps35, stronger effect = lower value",1.01
same,normalized growth,"locus YJL164C, strain tpk1, stronger effect = lower value",0.853 (active)
same,normalized growth,"locus YJL166W, strain qcr8, stronger effect = lower value",0.826 (active)
same,normalized growth,[4],0.913
same,normalized growth,"locus YKL160W, strain elf1, stronger effect = lower value",0.946
same,normalized growth,"locus YKR026C, strain gcn3, stronger effect = lower value",1.01
same,normalized growth,"locus YKR091W, strain srl3, stronger effect = lower value",1.02
same,normalized growth,"locus YLL001W, strain dnm1, stronger effect = lower value",0.829 (active)
same,normalized growth,"locus YLL026W, stronger effect = lower value",0.935
same,normalized growth,"locus YLL041C, strain sdh2, stronger effect = lower value",1.07 [resistant] (active)
same,normalized growth,"locus YLR027C, strain aat2, stronger effect = lower value",0.921 (active)
same,normalized growth,[5],0.882
same,normalized growth,"locus YLR221C, strain rsa3, stronger effect = lower value",0.816 (active)
same,normalized growth,"locus YLR258W, strain gsy2, stronger effect = lower value",0.963
same,normalized growth,"locus YLR262C, strain YPT6 (second series), stronger effect = lower value",0.583 (active)
same,normalized growth,"locus YLR320W, strain mms22, stronger effect = lower value",0.435 (active)
same,normalized growth,"locus YLR342W, strain FKS1, stronger effect = lower value",0.762 (active)
same,normalized growth,"locus YLR357W, strain rsc2, stronger effect = lower value",1.04
same,normalized growth,"locus YLR370C, strain arc18, stronger effect = lower value",1
same,normalized growth,"locus YLR384C, strain iki3, stronger effect = lower value",1.02
same,normalized growth,"locus YML120C, strain ndi1, stronger effect = lower value",0.805 (active)
same,normalized growth,"locus YMR058W, strain fet3, stronger effect = lower value",0.924
same,normalized growth,"locus YMR125W, strain sto1, stronger effect = lower value",0.829 (active)
same,normalized growth,"locus YMR129W, stronger effect = lower value",0.998
same,normalized growth,"locus YMR205C, strain PFK2, stronger effect = lower value",0.833 (active)
same,normalized growth,"locus YMR231W, strain pep5, stronger effect = lower value",1.02
same,normalized growth,"locus YNL071W, strain lat1, stronger effect = lower value",0.175 (active)
same,normalized growth,[6],0.956
same,normalized growth,"locus YNL209W, strain ssb2, stronger effect = lower value",1.08 [resistant] (active)
same,normalized growth,"locus YNL248C, strain rpa49, stronger effect = lower value",0.899
same,normalized growth,"locus YNL322C, strain KRE1 (second series), stronger effect = lower value",1.02
same,normalized growth,"locus YNR049C, strain mso1, stronger effect = lower value",0.991
same,normalized growth,"locus YOR001W, strain rrp6, stronger effect = lower value",1.02
same,normalized growth,"locus YOR070C, strain gyp1, stronger effect = lower value",1.03
same,normalized growth,"locus YOR080W, strain dia2, stronger effect = lower value",1.01
same,normalized growth,"locus YOR083W, strain WHI5, stronger effect = lower value",0.885 (active)
same,normalized growth,"locus YOR106W, strain vam3, stronger effect = lower value",0.913
same,normalized growth,[7],0.942
same,normalized growth,"locus YOR265W, strain rbl2, stronger effect = lower value",0.979
same,normalized growth,"locus YOR270C, strain vph1, stronger effect = lower value",0.669 (active)
same,normalized growth,"locus YOR290C, strain snf2, stronger effect = lower value",0.862 (active)
same,normalized growth,"locus YPL051W, strain arl3, stronger effect = lower value",1
same,normalized growth,"locus YPL078C, strain atp4, stronger effect = lower value",0.887 (active)
same,normalized growth,"locus YPL106C, strain sse1, stronger effect = lower value",1.3 [resistant] (active)
same,normalized growth,"locus YPL240C, strain hsp82, stronger effect = lower value",1.03
same,normalized growth,[8],0.906
